Test results from the supplement of paper PMC6555819.

What was measured:
Test in all cases: PBM binding z-score (relative to random genomic background probes); higher = stronger binding; sequences stand for … in GC…GCGATTGACAGCGTAGAATGAAGG
[1] = tested on: RARb homodimer (NR concentration 270 nM)
In short: (§1)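 Random background probes are the reference for binding z-scores. These scores derive from regression-normalized fluorescence on custom Agilent 4×180K protein-binding microarrays incubated 1 h with ligand-free nuclear receptor dimers. Binding was detected with antibodies against each partner (one per run).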

[2] = tested on: RARg:RXRa (NR concentration 270 nM, RXRa partner concentration 90 nM)
In short: as §1

[3] = tested on: RARg homodimer (NR concentration 270 nM)
In short: as §1

[4] = tested on: RXRa DBDmut IVT, anti-RXR (DBD mutation: RXRa K156A/R161A, NR concentration 90 nM)
In short: as §1

[5] = tested on: RXRa homodimer (NR concentration 180 nM)
In short: as §1

[6] = tested on: THRa:RXRa (NR concentration 90 nM, RXRa partner concentration 90 nM)
In short: as §1

[7] = tested on: THRa homodimer (NR concentration 90 nM)
In short: as §1

[8] = tested on: VDR homodimer (NR concentration 270 nM)
In short: as §1

| Sequence | PBM binding z-score [1] | PBM binding z-score [2] | PBM binding z-score [3] | PBM binding z-score [4] | PBM binding z-score [5] | PBM binding z-score [6] | PBM binding z-score [7] | PBM binding z-score [8] |
| --- | --- | --- | --- | --- | --- | --- | --- | --- |
| CGTCCAAGGTCAGCAGGTCAGAGAAAGCGACGTG | 4.32 | 6.59 | 6.67 | 2.55 | 5.72 | 3.92 | 2.42 | 1.83 |
| CGAACTAGGTCAAAGGACAGTTAAAGGCGACGTA | 3.01 | 4.13 | 4.51 | 1.67 | 3.1 | 2.49 | 0.41 | 0.768 |
| CTATGTAGGTTATGGGGGTCATTCAGTTTGAAAG | 4.1 | 5.57 | 4.08 | 2.33 | 6.38 | 3.9 | 2.67 | 6.69 |
| ACTCGGGGGACAAAGGTCAGAGCTACGCCAGTGA | 4.56 | 7.2 | 6.12 | 2.06 | 6.34 | 3.82 | 1.07 | 1.81 |
| CCGAGTAGGTTACGAGGGGGCATTGAGTGCGAAT | 1.96 | 3.29 | 2.3 | 1.46 | 2.21 | 3.98 | 0.378 | 3.76 |
| CAAACTAGGTCAAAGGTCAACGTCGAGCCAACCA | 5.12 | 8.91 | 7.98 | 2.88 | 10.3 | 4.98 | 2.1 | 2.86 |
| CGTCAAAGTTAAAGGTAACGTAACAGAAAGCAGC | 0.442 | 0.799 | 0.833 | 0.0376 | 0.816 | 0.694 | -0.0792 | -0.165 |
| CCGAGTCGGTTACGAGGGGGCATTCAGTGCGAAT | 1.4 | 1.66 | 1.41 | 0.587 | 0.76 | 2.35 | 0.015 | 3.2 |
| CTATGTAGGTTAAGGGGGGCATTCAGTTTGAAAG | 2.88 | 3.52 | 2.84 | 2.58 | 2.76 | 3.12 | 2.39 | 4.81 |
| AGTCAAAGTTCACGACGAGGTAACGTAAAGCACG | 4.35 | 6.88 | 6.88 | 4.21 | 5.95 | 4.41 | 1.36 | 3.96 |
| TTAACAAGGTGAAAGGTCGTTGATGCACGCCTTG | 2.51 | 4.28 | 2.1 | 0.328 | 6.17 | 3.51 | 0.757 | 1.24 |
| ATCTCTAGGTAAAGGTCAGTGAAAGATCGATAGA | 4.26 | 4.52 | 5.13 | 0.521 | 4.35 | 2.98 | 0.87 | 1.17 |
| CGTCCGAGGTCAAAGGTCAGTGAAGAGATGACGG | 5.1 | 8.9 | 8.05 | 4.57 | 10.3 | 4.89 | 2.7 | 4.73 |
| ATATGTAGGTTAGGGACATTCAGAAAGTAGGGAA | 1.11 | 0.67 | 1.27 | 0.8 | 0.406 | 2.32 | 1.51 | 0.36 |
| CGAAATAGGTCAAAGGACAGTGAAAGGCGACGTA | 3.4 | 4.97 | 5.11 | 1.3 | 4.58 | 2.4 | -0.113 | 0.355 |
| GCTGCAAGGTCAACTGATGGTCAGCTAAAGCTCG | 4.71 | 7.17 | 7.04 | 3.75 | 5.7 | 4.18 | 2.31 | 2.53 |
| CCTAGTTGGCCAAGGTCACACACGCTATAGGTAC | 4.08 | 4.16 | 4.16 | 2.02 | 4.27 | 3.96 | 3.61 | 3.38 |
| CGAACTAGGTCAGAACAGTACAGTGAAGGATGAT | 1.96 | 2.46 | 3.33 | 0.94 | 1.27 | 1.83 | 0.222 | 0.229 |
| TCGAGTAGTTTACGGGGGCATTCAGGGATGAAGA | 1.53 | 2.16 | 1.57 | 2.09 | 1.48 | 3.55 | 1.05 | 3.23 |

| Sequence | PBM binding z-score [1] | PBM binding z-score [2] | PBM binding z-score [3] | PBM binding z-score [4] | PBM binding z-score [5] | PBM binding z-score [6] | PBM binding z-score [7] | PBM binding z-score [8] |
| --- | --- | --- | --- | --- | --- | --- | --- | --- |
| CGTCAAAGTTCAACTAATGTAACGTAAAGCACGC | 3.96 | 5.66 | 6.9 | 4.76 | 4.75 | 3.31 | 0.305 | 4.13 |
| ATATGTAGGTTACATCCGGGTCTTTCAGGCTATG | 1.01 | 1.09 | 1.02 | 0.936 | 0.924 | 1.62 | 0.947 | 0.214 |
| CGTCCAAGGTCAAGGGCAGTGAAAGAGACTCGAA | 4.22 | 5.8 | 6.3 | 3.02 | 5 | 3.87 | 2.22 | 1.92 |
| CGTCCAAGGTCAAAGGTCAGTAAAGAGATGACGG | 5.42 | 8.65 | 8.13 | 3.88 | 10.4 | 4.82 | 2.37 | 3.52 |
| CGAACTAGGTCACCAGCACAGTGAAGAGGTTGGA | 3.37 | 4.43 | 5.44 | 1.35 | 3.29 | 3.1 | 1.29 | 0.496 |
| GATTCAGGGTCAGCTAGAGGCCAGAGTATGGAAA | 3.87 | 7 | 5.09 | 1.93 | 4.72 | 3.52 | 1.01 | 0.938 |
| TCGAGTAGGTTACGGGGACATTCAGGGATGAAGA | 1.42 | 1.26 | 1.01 | 0.561 | 1.09 | 2.77 | 1.57 | 1.1 |
| CTTACTGGGCCAAAGGTCATTGATTCCAATGCTC | 4.58 | 5.97 | 4.91 | 1.99 | 6.68 | 3.36 | 0.898 | 2.79 |
| CCTAGCAGGCCAGGGTCACCCAAGCATTTCGCTT | 3.34 | 3.95 | 2.98 | -0.0851 | 4.34 | 3.44 | 1.71 | 1.35 |
| GATACAGGGTCATCTAGAGGCCAGAGTATGGAAA | 3.71 | 7.56 | 5.37 | 3.39 | 6.6 | 3.76 | 0.837 | 2.85 |
| TCTTGTTGATCAAAGGTTAAGAAAGCCGAAGCCT | 1.89 | 1.64 | 1.11 | 0.76 | 2.64 | 1.58 | -0.291 | 0.435 |
| CTATGTAGGTTAAGGGGGTCATTTAGTTTGAAAG | 3.86 | 5.19 | 3.66 | 2.54 | 5.85 | 3.83 | 2.03 | 5.81 |
| ATATGTAGGTAAGGGTCATTCAGAAAGTAGGGAA | 3.55 | 4.21 | 3.2 | 2.15 | 4.88 | 3.01 | 1.15 | 3.13 |
| ACTCGGAGGACAGAGGTCAGAGCTACGCCAGTGA | 3.82 | 4.6 | 4.17 | 0.707 | 4.17 | 3.03 | 0.579 | 1.19 |
| CATACAGGGTCATCTAGGCCAGAGTAGGGACGGC | 3.37 | 5.16 | 4.85 | 3.17 | 5.72 | 3.6 | 1.37 | 3.3 |
| ATATGTAGGTTAGGGTAATTCAGAAAGTAGGGAA | 1.35 | 1.05 | 0.966 | 0.835 | 1.16 | 1.72 | 1.34 | 1.11 |
| ATCGAAAGGTCGACGAGTTGAGTATACACCGTTT | 2.63 | 3.88 | 4.05 | 1.46 | 4.2 | 2.24 | -0.136 | 2.1 |
| CGAACTAGGTCAGAACAGGACATTGAAGGATGAT | 2.12 | 2.57 | 3.4 | 0.96 | 1.41 | 3.72 | 0.36 | 0.369 |
| CCGAGTAGGTTACAAGGGGGCATTCAGTGCGAAT | 2.41 | 2.84 | 2.42 | 1.47 | 2.1 | 3.61 | 0.507 | 3.51 |

| Sequence | PBM binding z-score [1] | PBM binding z-score [2] | PBM binding z-score [3] | PBM binding z-score [4] | PBM binding z-score [5] | PBM binding z-score [6] | PBM binding z-score [7] | PBM binding z-score [8] |
| --- | --- | --- | --- | --- | --- | --- | --- | --- |
| CCGAGTAGGTTACGAGGGTGCATTCAGTGCGAAT | 0.573 | 0.908 | 0.734 | 0.804 | 1.18 | 1.71 | -0.985 | 3.12 |
| CGTCCAAGGTCAATGCTAGCTCAGTGAAAGCATT | 3.86 | 5.61 | 6.7 | 3.48 | 5.19 | 3.64 | 2.02 | 1.83 |
| CCGAGTAGGATACGAGGGGGCATTCAGTGCGAAT | 1.17 | 1.37 | 0.779 | 0.527 | 0.919 | 1.97 | -0.158 | 2.57 |
| ATATGGAGGTTAAGGGTCATTCAGGTTGGTTCGC | 4.46 | 5.75 | 4.13 | 2.5 | 7.76 | 3.96 | 2.38 | 5.63 |
| CTCGAAAGGTCGTGGTCAGGTGAGTATACCAAAC | 3.25 | 5.58 | 4.34 | 1.88 | 5.4 | 4.01 | 0.825 | 1.13 |
| GGAACGAGGGCAAAGGTGATAGCATCTGTCGACG | 1.66 | 3.02 | 1.95 | 2.07 | 3.31 | 1.85 | -0.159 | 1.02 |
| TAGCCTAGGTCATTCAGGGGCTAGTATAGAAAGC | 2.84 | 4.98 | 4.16 | 1.94 | 2.89 | 3.74 | 0.0111 | 0.805 |
| ATTTGTAGGTTATCGGGTCATTCAGTTTGCGCAT | 3.53 | 3.69 | 3.01 | 1.95 | 3.61 | 3.6 | 3.62 | 4.42 |
| CGAACTAGGTCACCGGGACAGTGAAGAGGTTGGA | 3.62 | 4.73 | 5.23 | 1.41 | 3.62 | 3.75 | 1.79 | 0.333 |
| CCGAGCAGGTTACGAGGGGGCATTCAGTGCGAAT | 2.17 | 3.02 | 2.4 | 1.56 | 2.21 | 3.81 | 0.885 | 3.5 |
| GCTGCTAGGTCAGGTTGGTCAGCTAACGGGTACG | 2.53 | 2.7 | 3.45 | 0.582 | 0.927 | 1.84 | 0.48 | 0.466 |
| GCTTACGGGTGAAAGGTTATAGCATGAATAGAAT | 1.48 | 3.01 | 1.34 | 0.431 | 4.95 | 2.2 | 0.0422 | -0.0188 |
| ATATGCAGGTTAGGGTCATTCAGAAAGTAGGGAA | 3.2 | 4 | 3.17 | 2.15 | 5.23 | 3.89 | 2.86 | 3.64 |
| CGAACTAGGTCAAAGGATAGTGAAAGGCGACGTA | 2.35 | 3.47 | 4.16 | 1.28 | 2.85 | 2.22 | 0.17 | 0.124 |
| CCGAGTAGGTTACGAGGGGGTATTCAGTGCGAAT | 1.15 | 1.98 | 1.63 | 0.847 | 1.17 | 2.6 | 0.46 | 1.11 |
| AATACAGGGTCATTAGGCCAGAGTAGGTACGAAT | 2.95 | 4.94 | 4.39 | 3.84 | 5.53 | 3.28 | 1.07 | 3.17 |
| CGTCAAAGTTCATGGTAACGTAACAGAAAGCAGC | 4.04 | 5.3 | 5.92 | 4.79 | 4.53 | 1.98 | -0.212 | 4.64 |
| CCGAGTAGGTTGCGAGGGGGCATTCAGTGCGAAT | 1.77 | 1.99 | 1.28 | 1.58 | 1.27 | 3.09 | 0.684 | 3.23 |
| CTATGTAGGTTAAGGGGTTCATTCAGTTTGAAAG | 1.75 | 1.88 | 1.04 | 2.79 | 2.55 | 1.92 | 0.473 | 7.01 |
